Inhibition data for 26 compounds are collected here from PubChem BioAssay AID449762 (Southern Research Specialized Biocontainment Screening …, 2010).

A word on the inhibition: it is the change of the read-out against control, counted positive when it falls.

The campaign covered roughly 330,000 compounds. About 1,900 (0.58%) were called active. About 4% were inconclusive and are not listed. Not all results are given here. Results with a measured potency or affinity are listed apart. A number with no mark means an inactive call. Rule as the data show it: inconclusive = inhibition above about 70% without an active follow-up result; inactive = below that.

A short description of this assay: M. tuberculosis growth inhibition, HTS (AID 449762).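 Also: bacterial growth assessed after seven days of incubation.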 To be noted: M. tuberculosis H37Rv growth inhibition, 7H9 media; at 25 µM; active compounds read high.
Regarding `Cc1ccc(C)c(Nc2ccc(C(=O)NCCc3ccccc3)cn2)c1`, the inhibition was 4.16%. For the compound `O=C(CCN=C1NS(=O)(=O)c2ccccc21)Nc1ccc(F)cc1Cl`, the inhibition is 7.31%.

Regarding `c1ccc(N2CCN(c3nc4cc5c(cc4s3)OCCO5)CC2)cc1`, the inhibition is 5.85%. Turning to `c1ccc2c(c1)CCN(c1nc3cc4c(cc3s1)OCO4)C2`, the inhibition is 38.1%. For `COc1ccc(S(=O)(=O)N2CCN(CC(=O)N3CCc4ccccc4C3)CC2)cc1OC`, the inhibition was -1.57%. For the compound `CCCC(=O)NNC(=O)CC(=O)Nc1ccccc1C(=O)O`, the inhibition is 2.33%. The result for `O=C(NC(=S)Nc1cccc2ncccc12)c1ccccc1` reads 0.24%; that for `O=C(NC(=S)Nc1cccc2cnccc12)c1ccccc1`, 5.56%. For the compound `CNC(=O)Cc1nc2ccccc2n1CC(=O)Nc1cc(C)cc(C)c1`, the inhibition is -9.59%. Turning to `COc1ccc(CN2[C@@H](CC(C)=O)c3cc(C(F)(F)F)ccc3S2(=O)=O)cc1`, the inhibition is -4.65%.

Consider `Cc1nnnn1-c1ccc(CC(=O)O)cc1`, for which the inhibition was -0.97%. With `CC(C)(C)OC(=O)NCCCCCc1nnc(SCc2ccccc2)o1`, the inhibition is 68.1%. For `Cc1ccc(CSc2nnc(CCNC(=O)OC(C)(C)C)o2)cc1`, the inhibition is 6.64%. In the case of `O=C(/C=C/c1c[nH]c2ccccc12)c1c(O)n(CCc2ccccc2)c(=O)[nH]c1=O`, the inhibition was 35.3%. Consider `CCCCn1c(O)c(C(=O)/C=C/c2ccc3c(c2)OCO3)c(=O)[nH]c1=O`, for which the inhibition was 1%. Take `COCCNC(=O)c1ccc(NC(=O)C2(c3ccccc3)CCCC2)cc1`: the inhibition is 40.9%. Consider `CCn1c(CSCc2ccc(C)cc2)n[nH]c1=S`, for which the inhibition is 3.1%. For the compound `CC1(C)CCC[C@]2(C)[C@H]3Cc4cc(O)ccc4O[C@]3(C)CC[C@@H]12`, the inhibition is 6.49%. With `Cc1cc(/C=N/n2cnnc2)c(C)n1-c1ccc(Cl)cc1`, the inhibition was -4.08%. `Cc1cc(/C=N/n2cnnc2)c(C)n1-c1ccc(OCc2ccc(F)cc2)cc1`: the inhibition is -2.12%.

`O=C(CCCC(=O)OCC(=O)c1ccc(Cl)cc1)NC1CCCCC1`: the inhibition is 30.8%. Turning to `COc1ccc(C2(C#N)CCC(=O)N2c2ccccc2)cc1` (stereo unspecified), the inhibition is 5.44%. The figure for `COc1ccc(Nc2nc(-c3ccc(OC)cc3)c(CCC(=O)O)s2)cc1` is 26.3%; for `COC(=O)CCc1sc(Nc2ccccc2)nc1-c1ccc(OC)cc1` it is 52.4%. For `O=C(CCCN1C(=O)c2ccccc2C1=O)N1CCN(c2ccccn2)CC1`, the inhibition was -8.5%.

Consider `Cn1c(=O)c2c(nc(NCC3CCCO3)n2C)n(C)c1=O` (stereo unspecified), for which the inhibition is -5.47%.
